The source of these data is PubChem BioAssay.

Active and inactive are the calls of the source. Unless noted, how the calls were made is not given here.

Test [1] has as its system Wnt5a (protein binding on small-molecule microarray). The experiment in a line: Wnt5a binders on small-molecule microarray, primary screen, biophysical, 635/667 nm fluorescence (AID 1142).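 Further: fluorescence read at 667 nm with signal to noise per printed feature.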 Particulars: 635 nm fluorescence, higher = more signal.
Test [2] in a line: cell viability in Huh7 cells, primary screen, cytotoxicity control for HCV replication inhibitor project, CellTiter-Glo luminescence, basal, 48 h (AID 1143).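 Further: Huh7 hepatoma cells carrying a hepatitis C replication reporter with no stimulus; test concentration not given here.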 As to conditions: Huh7 HCV replicon, higher = more signal, called active from +8 up or from −8 down.
Test [3] can be described thus: P. aeruginosa biofilm formation inhibitors, primary screen, PAO1 strain, BacTiter-Glo luminescence, LB-PBS (AID 1144). As to conditions: 12 h, higher = more signal.
A short description of test [4]: CREB reporter modulators without forskolin, primary screen, cell-based, PC12, CRE-LacZ reporter, unstimulated (AID 1145). Particulars: no forskolin, luminescence, 4.5 h, higher = more signal, called active from +8 up or from −8 down.
Test [5] can be described thus: CREB reporter modulators under forskolin, primary screen, cell-based, PC12, CRE-LacZ reporter, forskolin-stimulated (AID 1146).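 Further: PC12 cells with 6xCRE LacZ reporter stimulated by forskolin 10 µM; beta-galactosidase reporter signal reflecting CREB driven transcription.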 Particulars: luminescence, 4.5 h, higher = more signal, called active from +8 up or from −8 down.
For test [6], the target named is Streptavidin (Streptomyces avidinii) (UniProt P22629). The experiment in a line: streptavidin binders on small-molecule microarray, primary screen, artefact control for SMM compound annotation, biophysical, 635/667 nm fluorescence (AID 1147).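 Further: signal reflects streptavidin binding to arrayed compounds as a control protein.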 As to conditions: streptavidin binding, higher = more signal.
Chain of Streptavidin (Streptomyces avidinii) (P22629 whole entry, looked up): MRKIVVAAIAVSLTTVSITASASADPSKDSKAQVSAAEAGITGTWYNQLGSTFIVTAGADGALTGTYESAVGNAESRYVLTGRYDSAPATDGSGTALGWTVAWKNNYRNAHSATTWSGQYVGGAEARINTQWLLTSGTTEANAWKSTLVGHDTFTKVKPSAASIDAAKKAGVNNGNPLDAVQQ
Test [7] can be described thus: small-molecule binders of probe aInhba, primary screen, biochemical, small-molecule microarray, 635/667 nm fluorescence (AID 1148).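 Further: score merges 667nm spot fluorescence with signal-to-noise for antibody binding to printed compounds.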 Particulars: higher = more signal.
Test [8] has as its target Torsin-1A (Homo sapiens) (UniProt O14656). The experiment in a line: torsin A binders from cell lysate, primary screen, small-molecule microarray, wild-type, 635/667 nm (AID 1149). As to conditions: COS7 hTOR1A-WT lysate, 635 nm fluorescence, higher = more signal.
The target is the same in test [9]. The experiment in a line: small-molecule binders of mutant TOR1A in lysate, primary screen, cell lysate, small-molecule microarray, COS7 lysate, 635/667 nm fluorescence (AID 1150).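 Further: score pools 667 nm emission and signal to noise measuring lysate protein binding.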 As to conditions: COS7 hTOR1A mutant lysate, 635 nm fluorescence, higher = more signal.
Test [10] concerns Sonic hedgehog protein (Shh). The experiment in a line: small-molecule binders of Shh protein, primary screen, biochemical, small-molecule microarray, 635/667 nm fluorescence (AID 1151).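 Further: Shh protein binding to compounds spotted on small-molecule microarray slides; score combines spot fluorescence intensity with signal-to-noise across triplicate slides.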 Particulars: small-molecule microarray binding, 635 nm fluorescence; higher = more signal.

Chain of Torsin-1A (Homo sapiens) (O14656 whole entry, looked up): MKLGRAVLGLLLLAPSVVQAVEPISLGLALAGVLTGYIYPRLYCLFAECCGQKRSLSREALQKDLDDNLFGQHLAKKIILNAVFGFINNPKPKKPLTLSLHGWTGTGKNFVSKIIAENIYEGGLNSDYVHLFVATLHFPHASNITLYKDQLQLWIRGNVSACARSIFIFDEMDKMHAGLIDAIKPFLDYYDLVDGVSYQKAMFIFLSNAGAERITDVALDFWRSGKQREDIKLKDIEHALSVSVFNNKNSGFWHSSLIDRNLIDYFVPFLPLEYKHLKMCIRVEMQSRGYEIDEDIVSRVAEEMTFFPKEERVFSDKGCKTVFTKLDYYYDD

Take `COCCCNC(=O)[C@@H]1c2ccccc2C(=O)N(Cc2ccccc2Cl)[C@H]1c1ccc(CO)cc1`: the composite z-score was -0.0355 in test [1]; 0.128 in test [6]; 0.326 in test [7]; 0.494 with Torsin-1A (Homo sapiens) [8]; 0.857 in the test with Torsin-1A (Homo sapiens) [9]; 0.861 in [10]. The z-score in [2] is -0.0743 (inactive); in [3] it was 0.66 (inactive); in [4], -0.179 (inactive); in test [5], -0.268 (inactive).

Regarding `CCOC(=O)C[C@H]1[C@H](OC(=O)c2ccc(C(=O)c3ccccc3)cc2)[C@@H](NC(=O)CC(C)C)c2cc(OCCCO)ccc2N1C(=O)c1ccc2ccccc2n1`, the composite z-score in [1] was 0.188; in [6] it was 1.22; in [7], -0.003; in the test with Torsin-1A (Homo sapiens) [8], 0.396; with Torsin-1A (Homo sapiens) [9], 0.15; in test [10], 1.27. The z-score is -0.772 (inactive) in [2], -1.04 (inactive) in test [3], 0.469 (inactive) in test [4] and -0.23 (inactive) in [5].

In the case of `CC1CC/C=C\[C@H]2OC34C=CCN(Cc5ccccc5)C(=O)[C@H]3N(CCCO)C(=O)[C@@H]4C2C(=O)O1` (stereo not given in full), the composite z-score in [1] is -0.403; in [6], -0.942; in test [7], -0.206; with Torsin-1A (Homo sapiens) [8], -0.681; with Torsin-1A (Homo sapiens) [9], -1.56; in test [10], -0.233. The z-score in test [2] was -0.667 (inactive); in [3], 0.446 (inactive); in [4] it was -0.0778 (inactive); in test [5], 0.776 (inactive).

Consider `C=C[C@H](OC)[C@@H](OC(=O)Nc1ccc(OC)cc1)c1ccc(O)c(F)c1`, for which the composite z-score was -0.311 in test [1]; -1.2 in [6]; -0.179 in [7]; 0.732 with Torsin-1A (Homo sapiens) [8]; -0.11 in the test with Torsin-1A (Homo sapiens) [9]; 0.665 in test [10]. Moreover, the z-score in test [2] was -3.6 (inactive); in test [3], -0.689 (inactive); in test [4], 1.24 (inactive); in test [5], 3.4 (inactive).

In the case of `CN(C)CCCC[C@@H]1NC(=O)[C@H]2C[C@@H](C(=O)NCCCCCCN)[C@@H](c3ccc(O)cc3)N2C1=O`, the composite z-score in [1] is 0.538; in test [6], 1.28; in test [7], 0.308; in the test with Torsin-1A (Homo sapiens) [8], 1.13; in the test with Torsin-1A (Homo sapiens) [9], 0.755; in [10] it was 2.03. Moreover, the z-score in [2] is 0.181 (inactive); in test [3] it was 0.523 (inactive); in [4], -0.256 (inactive); in test [5] it was -0.139 (inactive).

In the case of `CCCC[C@@H]1C[C@H]1[C@@H](NC(=O)c1ccco1)c1ccccc1C(F)(F)F`, the composite z-score was 0.667 in test [1]; 1.42 in [6]; 2.01 in [7]; 0.408 in the test with Torsin-1A (Homo sapiens) [8]; -0.0311 with Torsin-1A (Homo sapiens) [9]; 0.0509 in test [10]. The z-score in test [2] was -0.547 (inactive); in test [3], 0.431 (inactive); in test [4] it was 0.773 (inactive); in test [5], 1.3 (inactive).

For `C=CCC(OC(C)=O)[C@@H]1[C@@H](N(Cc2ccc(-c3ccccc3)cc2)C(=O)Cc2ccc(OC)cc2)c2cc(OCCCO)ccc2N1C(=O)Cc1ccc2ccccc2c1` (stereo not given in full), the composite z-score in test [1] was -0.263; in test [6], 0.192; in test [7], -0.0221; in the test with Torsin-1A (Homo sapiens) [8], -0.921; in the test with Torsin-1A (Homo sapiens) [9], 0.616; in test [10], 0.412. The z-score was -1.45 (inactive) in [2], 0.294 (inactive) in test [3], 0.745 (inactive) in test [4] and 0.358 (inactive) in test [5].

`CC1CC/C=C\[C@H]2OC34C=CCN(C(C)(C)C)C(=O)[C@H]3N(C(C)CO)C(=O)[C@@H]4C2C(=O)O1` (stereo not given in full): the composite z-score is -0.273 in test [1]; -1.3 in test [6]; -0.128 in test [7]; -0.468 in the test with Torsin-1A (Homo sapiens) [8]; -0.441 with Torsin-1A (Homo sapiens) [9]; 0.622 in test [10]. For the same compound, the z-score is 0.4 (inactive) in test [2], 1.01 (inactive) in test [3], -0.22 (inactive) in test [4] and 0.826 (inactive) in [5].

Take `NCCCCCCNC(=O)[C@@H]1C[C@@H]2C(=O)NCC(=O)N2[C@@H]1c1ccc(O)cc1`: the composite z-score in [1] was 0.387; in test [6], 0.718; in test [7] it was -0.104; with Torsin-1A (Homo sapiens) [8], 1.3; in the test with Torsin-1A (Homo sapiens) [9], 0.665; in test [10] it was 2.18. The z-score was -0.402 (inactive) in [2], -2.2 (inactive) in [3], -1.07 (inactive) in test [4] and 0.0413 (inactive) in test [5].

`CCOC(=O)C1=CC[C@@H](c2ccccc2)N(S(=O)(=O)c2ccc(C)cc2)[C@H]1c1ccccc1C`: the composite z-score in test [1] is 0.572; in test [6], 1.05; in test [7] it was -0.15; in the test with Torsin-1A (Homo sapiens) [8], 0.339; in the test with Torsin-1A (Homo sapiens) [9], 0.581; in [10] it was -0.19. The z-score in [2] is -2.81 (inactive); in [3] it was -0.953 (inactive); in [4], 0.0707 (inactive); in test [5] it was 0.285 (inactive).

With `CC(=O)n1cc(C(O)C2C=CC3C(=O)N(c4ccccc4)C(=O)C3N2Nc2ccc([N+](=O)[O-])cc2)c2ccccc21` (stereo not given), the composite z-score is 0.199 in test [1]; 0.808 in test [6]; -0.0371 in [7]; -0.268 with Torsin-1A (Homo sapiens) [8]; 0.475 with Torsin-1A (Homo sapiens) [9]; -0.0727 in test [10]. For the same compound, the z-score in test [2] was -0.547 (inactive); in test [3], -0.197 (inactive); in test [4], -0.322 (inactive); in [5], -0.647 (inactive).

As for `C[N+](C)(C)CCCCNC(=O)[C@@H]1C[C@@H]2C(=O)N[C@@H](Cc3ccccc3)C(=O)N2[C@@H]1c1cccc(OCCO)c1`, the composite z-score was 0.175 in [1]; -1.02 in test [6]; -0.179 in test [7]; 0.938 with Torsin-1A (Homo sapiens) [8]; 0.713 with Torsin-1A (Homo sapiens) [9]; 1.91 in test [10]. Besides, the z-score in [2] is -0.36 (inactive); in [3], -0.314 (inactive); in test [4], -0.26 (inactive); in test [5], -0.471 (inactive).

With `CCOC(=O)C[C@H]1[C@H](OC(=O)c2ccc(C(=O)c3ccccc3)cc2)[C@@H](NC(=O)c2ccccc2)c2cc(OCCCO)ccc2N1C(=O)Cc1ccc(OC)cc1`, the composite z-score was 0.285 in test [1]; 0.101 in test [6]; -0.0413 in test [7]; -0.0962 with Torsin-1A (Homo sapiens) [8]; 0.322 with Torsin-1A (Homo sapiens) [9]; -0.0887 in test [10]. The z-score in test [2] is 0.0963 (inactive); in test [3] it was -0.0343 (inactive); in test [4] it was 2.75 (inactive); in [5] it was 0.0836 (inactive).
